Screening data (PubChem BioAssay)
SNCA expr inh – Primary qHTS assay for inhibitors of alpha-synuclein gene (SNCA) expression. AID 1671194, 2021. HEK-293 SNCA-luciferase knock-in, luminescence, 24 h. Potency, µM (highest dose often 57.2 µM), hits mostly inhibitors. hit rate 0.17% among 140,000; note: nearly all actives have a fitted effect of over 45% in size
SNCA viab count – GF-AFC viability counterscreen for inhibitors of alpha-synuclein gene (SNCA) expression; HEK-293-SNCA-luc viability, GF-AFC fluorescence, 24 h; Potency, µM (highest dose often 57.1 µM), actives largely listed as cytotoxic; hit rate 0.12% among 150,000; AID 1671193, 2021; note: nearly all actives have a fitted effect of over 30% in size
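Cytotoxicity counterscreen: after 24 h compound treatment of genome-edited SNCA-luciferase HEK-293 cells, live-cell protease substrate GF-AFC read by fluorescence after 30 min; activity scaled between DMSO (0%) and medium-only (-100%), curves Hill-fitted.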
GPT2 inh – Primary qHTS assay for inhibitors of Glutamate pyruvate transaminase 2 (GPT2). Recombinant GPT2, coupled pyruvate oxidase/HRP Amplex Red fluorescence. Potency, µM (series often up to 57.7 µM), usual class: inhibitors. hit rate 0.25% among 100,000; note: nearly all actives have a fitted effect of over 60% in size
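Recombinant GPT2 (10ng/uL) with 250uM a-KG and 2mM L-alanine, 30 min at room temperature, in HEPES pH 7.5 buffer. Pyruvate detected by pyruvate oxidase/HRP/Amplex Red fluorescence after 30 min in the dark; AOA (50uM) as positive control.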
IP6K1 inhibitor – Primary qHTS assay for small molecule inhibitors of Inositol hexaphosphate kinase 1 (IP6K1) | IP6K1 kinase, ADP-Glo luminescence, 2 h; hits give low values | hit rate 0.81% among 140,000 | activity change, % (series mostly up to about 58 µM) | Inositol hexakisphosphate kinase 1 (Homo sapiens), Q92551; in the data active = activity change below about -25%
Target sequence (Q92551 whole entry, looked up): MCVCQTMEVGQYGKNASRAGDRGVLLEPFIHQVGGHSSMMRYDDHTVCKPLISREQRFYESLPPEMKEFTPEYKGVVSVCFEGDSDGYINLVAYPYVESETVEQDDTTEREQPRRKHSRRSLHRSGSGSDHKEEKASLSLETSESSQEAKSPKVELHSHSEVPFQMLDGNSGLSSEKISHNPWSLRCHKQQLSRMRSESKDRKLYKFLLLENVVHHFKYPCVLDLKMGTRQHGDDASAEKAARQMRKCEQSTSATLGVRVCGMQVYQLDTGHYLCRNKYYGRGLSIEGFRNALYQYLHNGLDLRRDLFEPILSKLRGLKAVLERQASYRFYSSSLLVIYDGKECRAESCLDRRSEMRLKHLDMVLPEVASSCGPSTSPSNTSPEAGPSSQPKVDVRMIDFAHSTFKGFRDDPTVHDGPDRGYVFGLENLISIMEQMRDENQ
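ADP-Glo luminescence measures ADP made by human IP6K1 during a 2 h RT reaction with ATP/IP6 (mix at 1.3 mM/130 uM); top library doses 57.5 and 19.1 uM final.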
IP6K1 conf – Confirmatory qHTS assay for small molecule inhibitors of Inositol hexaphosphate kinase 1 (IP6K1); hit rate 13% among 1,200; shares compounds with IP6K1 inhibitor; recombinant IP6K1 kinase, ADP-Glo luminescence, 2 h; Potency, µM (highest dose often 49 µM), actives largely listed as inhibitors; note: nearly all actives have a fitted effect of over 65% in size
A number is an active result; – = inactive; ? = inconclusive; · = no result shown; [ ] = dose if it differs, or a comment. An excerpt weighted towards active compounds, which were near 1.1% of everything screened. Unless noted, calls come from the whole dose curve; as a rule, active = well fitted curve in the direction sought with a large enough effect; inconclusive = small, poorly fitted or top-dose-only effect, or another doubt; inactive = no such curve, though single readings can be large; an effect the other way counts as inactive or inconclusive.

SMILES	SNCA expr inh	SNCA viab count	GPT2 inh	IP6K1 inhibitor	IP6K1 conf
Cc1nn(-c2ccccc2)c(OC(=O)c2ccccc2)c1S(=O)(=O)c1ccccc1	–	–	·	-33	–
CC(C)CCN1CCC2(CC1)COc1ccccc1[S+](=O)([O-])N2	–	–	–	–	·
Oc1ccc(C(O)CNCCCCCCNCC(O)c2ccc(O)c(O)c2)cc1O (stereo unspecified)	–	–	–	–	·
O=C(Cc1ccccc1F)N1CCC(c2n[nH]c(=O)n2-c2ccccc2)CC1	–	–	–	–	·
COc1ccc(NC(=O)c2nc(S(=O)(=O)Cc3ccc(C)cc3)ncc2Cl)cc1	?	?	·	–	·
COc1ccc(-c2nc(-c3c(C)noc3C)cc3cc(CN(C)C)oc23)cn1	–	–	–	-48.7	?
COc1cc2ncnc(Nc3cccc(Br)c3)c2cc1OC	–	–	–	·	?
COc1ccccc1-c1nc(-c2c(C)noc2C)cc2cc(CN(C)C)oc12	–	–	–	–	·
Cc1ccc(-c2nc3ccc(Cl)cn3c2Nc2ccc3c(c2)OCCO3)s1	–	–	·	–	·
Cc1noc(C)c1CN(C)CC1(O)CNCCOC1 (stereo unspecified)	–	–	–	–	·
COc1cc(NC(=O)CSc2nccn2C)cc(OC)c1OC	–	–	·	–	·
Cc1cccc(C(=O)N2CCC3(CC2)N=C(c2cccc(Br)c2)NO3)c1	–	–	–	–	·
O=C(Cn1nc2n(c1=O)CCCC2)Nc1ccccc1	–	–	?	–	·
COc1ccc(N2CCN(S(=O)(=O)c3ccc(-c4cnc(C5CC5)o4)cc3)CC2)cc1	–	–	·	-41.3	–
Cc1ccc(Cl)cc1N(C)C(=O)c1cnc(N2CCOCC2)c2ccccc12	–	–	·	–	·
O=S(=O)(c1ccc(-c2cnc(C3CC3)o2)cc1)N1CCN(c2cccc(Cl)c2)CC1	–	–	·	–	·
CCc1ccccc1N(C)C(=O)c1cn(-c2cccc(OC)c2)c(=O)c2ccccc12	–	–	·	–	·
Cc1ccc(C(=O)Nc2cc(-c3ccncc3)nn2-c2ccccc2)cc1	–	–	–	–	·
COc1cccc(Cn2cc(S(=O)(=O)c3ccc(C)cc3)c(=O)c3cc4c(cc32)OCO4)c1	–	–	·	-30	–
CCN1CCN(C(=O)Cn2ncc3c4ccccc4n(Cc4ccccc4)c3c2=O)CC1	?	?	·	–	·
C[S+](=O)([O-])c1cccc(NC(=O)Cc2c[nH]c3ncc(-c4ccccc4)cc23)c1	–	–	–	-26.3	?
CC(C)NC(=O)C1CCN(c2nc3ccccc3nc2C(F)(F)F)CC1	–	–	·	-35.1	–
COc1ccccc1-c1ccc2ncnc(NCc3cnc(C)cn3)c2c1	–	–	·	·	·
COCCN1CCCC[C@]2(C[C@H](C(=O)O)[C@H](c3ccco3)N2C(=O)Cc2cccs2)C1=O	·	·	·	-25.1	?
Oc1cccc(-c2nc(N3CCOCC3)c3oc4ncccc4c3n2)c1	?	–	–	·	?
SMILES	SNCA expr inh	SNCA viab count	GPT2 inh	IP6K1 inhibitor	IP6K1 conf
O=C(O)CCCNc1cc(N2CCN(C3CCCCC3)CC2)c2noc3c2c1C(=O)c1ccccc1-3	?	?	·	-34	?
COc1cccc(-c2ncc3c(n2)OCCN(c2ccccc2)C3=O)c1	?	–	–	-26.6	?
Cc1c(Cl)cccc1-n1ncc(C(=O)Nc2ccc(Br)cc2F)c1C1CCNCC1	–	–	·	-26.3	?
O=C(NCc1ccc(F)c(F)c1)c1ccc2nc(-c3ccccn3)oc2c1	–	–	–	–	·
CCOc1ccccc1NC(=O)N1CCN(Cc2cc(=O)n3nc(-c4ccc(C)cc4)sc3n2)CC1	–	–	·	–	·
O=C(O)c1cc(-c2cncnc2)cc(S(=O)(=O)N2CCCCCC2)c1	–	–	–	–	·
O=C(Nc1cccc(C(=O)OCc2cc(=O)n3nc(C4CC4)sc3n2)c1)c1cccc(F)c1	–	–	·	–	·
NC(=O)Cc1c[nH]c2ncc(-c3cccc(O)c3)cc12	–	–	–	-38.4	?
C#CC1(O)CC[C@H]2[C@@H]3CCC4=CCCC[C@@H]4[C@H]3CC[C@@]21C (stereo partly specified)	–	–	–	–	·
O=C(Nc1nnc(S(=O)(=O)Nc2ccccc2)s1)C1CCCCC1	–	–	·	–	·
